From the supplement of paper PMC10849652
The full data set covers some 7,900 targets. This sample favours those with a hit. About 0.6% of all pairs of compound and target were hits.

Legend:
Experiment in all cases: log2 fold change, soluble protein after heating vs DMSO (PISA); higher = thermal stabilisation; K562 cells, 10 uM, 30 min; active = over 0.2 and 3.5 SD of the protein, either way, in both replicates (recomputed)
erlotinib = compound: C#Cc1cccc(Nc2ncnc3cc(OCCOC)c(OCCOC)cc23)c1 [erlotinib]
How it was run: (§1)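 K562 cells at 2×10^6 cells/mL were given 10 μM compound for 30 min. Aliquots then went through 3 min of heating across 48°C-58°C, were pooled, and were extracted in PBS with 0.5% NP-40 at 4°C, and the supernatant after 21,000xg for 90 min was quantified by TMTpro 16plex LC-MS/MS with channel sums equalised. Thermal stability relative to control samples, from duplicates, is given as log2 fold change.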

[1] = compound: C/C(=N\NC(=O)C1=CC(=CC=C1)S(=O)(=O)N2CCOCC2)/C3=C(C=CC(=C3)Cl)O
How it was run: as §1

[2] = compound: C1=CC(=C(C=C1Cl)C2=NC3=NC=CN=C3C(=N2)NC4=CC=NC=C4)F
How it was run: as §1

[3] = compound: C1=CC(=CC=C1C2=NC3=C(N2)C=C(C=C3)C(=O)N)OC4=CC=C(C=C4)Cl
How it was run: as §1

[4] = compound: C1=CC2=C(C=CC(=C2)/C=C\3/C(=O)NC(=NCC4=CC=CS4)S3)N=C1
How it was run: as §1

[5] = compound: C1=CC2=NC=CN=C2C=C1/C=C/3\C(=O)NC(=O)S3
How it was run: as §1

[6] = compound: C1=CC=C(C=C1)C2=NC(=C(N2)C3=CC=NC=C3)C4=CC(=C(C=C4)Cl)O
How it was run: as §1

[7] = compound: C1=CC=C2C(=C1)C3=NNC4=CC=CC(=C43)C2=O
How it was run: as §1

[8] = compound: C1CCN(C1)C(=O)NC2=CC=CC(=C2)NC3=NC=C(C(=N3)NCCC4=CN=CN4)Br
How it was run: as §1

[9] = compound: C1CN(CCC1(CC2=CC=C(C=C2)Cl)N)C3=NC=NC4=C3C=CN4
How it was run: as §1

Measured: log2 fold change

PPP2R5C isoform 5 (UniProt Q13362)
inactive: erlotinib 0.028 | [1] 0.021 | [2] 0.015 | [3] -0.014 | [4] 0.009 | [5] -0.036 | [6] 0.004 | [7] 0.047 | [8] -0.018 | [9] -0.002

PRKAR2A (UniProt P13861)
active: [9] -0.486
inactive: erlotinib -0.002 | [1] 0.013 | [2] -0.024 | [3] 0.062 | [4] 0.082 | [5] -0.005 | [6] -0.021 | [7] -0.004 | [8] -0.177

PSMD11 (UniProt O00231)
inactive: erlotinib -0.097 | [1] -0.023 | [2] -0.039 | [3] 0.007 | [4] -0.035 | [5] -0.035 | [6] 0.058 | [7] 0.047 | [8] -0.033 | [9] -0.026

PMPCB (UniProt O75439)
Sequence of UniProt O75439 (O75439 whole entry, looked up): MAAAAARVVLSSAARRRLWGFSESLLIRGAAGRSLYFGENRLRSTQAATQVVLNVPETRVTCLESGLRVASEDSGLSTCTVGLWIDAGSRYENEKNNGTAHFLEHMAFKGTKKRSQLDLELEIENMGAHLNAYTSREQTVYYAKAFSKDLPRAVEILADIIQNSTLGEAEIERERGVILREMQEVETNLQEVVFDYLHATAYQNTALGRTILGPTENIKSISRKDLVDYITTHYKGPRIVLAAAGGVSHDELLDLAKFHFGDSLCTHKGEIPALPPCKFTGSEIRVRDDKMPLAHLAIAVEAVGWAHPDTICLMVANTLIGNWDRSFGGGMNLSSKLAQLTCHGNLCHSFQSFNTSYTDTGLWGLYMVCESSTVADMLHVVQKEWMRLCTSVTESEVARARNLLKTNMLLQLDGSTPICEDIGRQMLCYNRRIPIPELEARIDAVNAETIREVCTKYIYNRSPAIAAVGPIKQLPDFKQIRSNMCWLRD
inactive: erlotinib -0.022 | [1] 0 | [2] 0.031 | [3] 0.024 | [4] 0.019 | [5] 0.007 | [6] 0.023 | [7] 0.078 | [8] -0.014 | [9] 0.046

PEX7 (UniProt O00628)
Sequence of UniProt O00628 (O00628 whole entry, looked up): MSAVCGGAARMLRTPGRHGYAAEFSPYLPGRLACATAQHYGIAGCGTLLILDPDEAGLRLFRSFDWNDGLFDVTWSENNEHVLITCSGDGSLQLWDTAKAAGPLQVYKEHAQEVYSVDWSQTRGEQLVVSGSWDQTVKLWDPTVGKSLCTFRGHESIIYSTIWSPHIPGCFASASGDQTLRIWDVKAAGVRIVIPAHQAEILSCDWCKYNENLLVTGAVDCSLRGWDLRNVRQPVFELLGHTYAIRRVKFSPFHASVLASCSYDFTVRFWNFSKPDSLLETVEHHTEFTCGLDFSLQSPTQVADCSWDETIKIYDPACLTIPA
inactive: erlotinib 0.021 | [1] 0.034 | [2] 0.034 | [4] 0.08 | [5] -0.117 | [6] 0.039 | [7] -0.041 | [8] -0.031 | [9] 0.063
active: [3] 0.276

PRUNE1 (UniProt Q86TP1)
inactive: erlotinib 0.002 | [1] 0.063 | [2] 0.062 | [3] 0.03 | [4] -0.034 | [5] -0.016 | [6] 0.051 | [7] 0.045 | [8] -0.079 | [9] -0.005

PNPLA2 (UniProt Q96AD5)
Sequence of UniProt Q96AD5 (Q96AD5 whole entry, looked up): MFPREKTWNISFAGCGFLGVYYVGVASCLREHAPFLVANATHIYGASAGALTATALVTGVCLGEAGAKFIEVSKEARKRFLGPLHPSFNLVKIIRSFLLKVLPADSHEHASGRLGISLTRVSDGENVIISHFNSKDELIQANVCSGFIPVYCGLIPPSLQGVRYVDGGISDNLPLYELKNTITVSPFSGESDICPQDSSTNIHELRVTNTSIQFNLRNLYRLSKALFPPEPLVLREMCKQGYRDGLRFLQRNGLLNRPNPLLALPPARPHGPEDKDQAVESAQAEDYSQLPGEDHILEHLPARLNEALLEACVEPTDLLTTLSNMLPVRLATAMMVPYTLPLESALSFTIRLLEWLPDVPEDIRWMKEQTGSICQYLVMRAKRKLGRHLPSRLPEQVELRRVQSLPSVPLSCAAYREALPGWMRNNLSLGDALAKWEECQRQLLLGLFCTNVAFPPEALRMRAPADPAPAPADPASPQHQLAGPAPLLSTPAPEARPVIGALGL
inactive: erlotinib 0.017 | [1] 0.052 | [2] 0.007 | [3] -0.021 | [4] 0.045 | [5] 0.063 | [6] -0.015 | [7] -0.027 | [8] 0.101 | [9] -0.034

PARL (UniProt Q9H300)
inactive: erlotinib -0.019 | [1] 0.015 | [2] 0.011 | [3] -0.011 | [4] 0.016 | [5] 0.044 | [6] 0.026 | [7] -0.012 | [8] 0.015 | [9] 0.017

PSMC3 (UniProt P17980)
Sequence of UniProt P17980 (P17980 whole entry, looked up): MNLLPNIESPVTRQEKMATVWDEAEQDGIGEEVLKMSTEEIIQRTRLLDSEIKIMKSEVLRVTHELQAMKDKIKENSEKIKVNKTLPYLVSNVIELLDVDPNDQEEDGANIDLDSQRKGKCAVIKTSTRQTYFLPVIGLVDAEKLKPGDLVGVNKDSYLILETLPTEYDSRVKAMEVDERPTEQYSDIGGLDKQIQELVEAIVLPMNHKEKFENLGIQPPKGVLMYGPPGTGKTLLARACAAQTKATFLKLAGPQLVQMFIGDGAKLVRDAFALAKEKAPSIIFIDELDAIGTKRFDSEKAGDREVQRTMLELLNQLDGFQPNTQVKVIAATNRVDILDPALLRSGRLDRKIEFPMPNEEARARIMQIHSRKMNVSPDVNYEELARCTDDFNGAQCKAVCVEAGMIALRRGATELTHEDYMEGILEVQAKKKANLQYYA
inactive: erlotinib -0.039 | [1] -0.107 | [2] -0.037 | [3] 0.008 | [4] -0.059 | [5] -0.025 | [6] -0.002 | [7] -0.001 | [8] 0.026 | [9] -0.004

PNN (UniProt Q9H307)
Sequence of UniProt Q9H307 (Q9H307 whole entry, looked up): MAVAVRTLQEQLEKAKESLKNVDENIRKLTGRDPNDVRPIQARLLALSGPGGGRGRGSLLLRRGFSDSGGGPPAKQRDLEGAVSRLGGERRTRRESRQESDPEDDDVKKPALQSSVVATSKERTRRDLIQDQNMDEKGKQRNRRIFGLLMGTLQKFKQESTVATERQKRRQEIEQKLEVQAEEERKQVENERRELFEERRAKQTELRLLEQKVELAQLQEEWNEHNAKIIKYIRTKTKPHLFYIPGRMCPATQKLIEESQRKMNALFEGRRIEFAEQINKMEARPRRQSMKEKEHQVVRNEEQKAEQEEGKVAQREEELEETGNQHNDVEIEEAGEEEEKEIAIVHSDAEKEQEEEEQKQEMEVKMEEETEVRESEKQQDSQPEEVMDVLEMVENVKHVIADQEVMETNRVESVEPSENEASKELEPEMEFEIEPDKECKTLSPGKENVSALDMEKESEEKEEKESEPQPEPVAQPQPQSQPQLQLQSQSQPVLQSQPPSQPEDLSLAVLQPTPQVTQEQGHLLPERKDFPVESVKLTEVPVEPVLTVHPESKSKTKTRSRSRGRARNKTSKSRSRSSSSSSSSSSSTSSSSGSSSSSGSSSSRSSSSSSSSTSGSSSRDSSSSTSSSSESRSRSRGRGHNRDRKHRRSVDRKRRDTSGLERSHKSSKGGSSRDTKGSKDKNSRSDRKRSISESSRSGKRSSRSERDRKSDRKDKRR
inactive: erlotinib 0.007 | [1] -0.001 | [2] 0.032 | [3] 0.024 | [4] 0.025 | [5] 0.085 | [6] -0.107 | [7] -0.11

PRPF31 (UniProt Q8WWY3)
inactive: erlotinib 0.105 | [1] 0.194 | [2] 0.05 | [3] 0 | [4] 0.217 | [5] 0 | [6] 0.027 | [7] 0.076 | [8] -0.067 | [9] 0.129

PTPA (UniProt Q15257)
inactive: erlotinib 0.022 | [1] 0.034 | [2] 0.069 | [3] 0.127 | [4] -0.01 | [5] 0.01 | [6] 0.022 | [7] 0.029 | [8] -0.037 | [9] -0.013

PJA2 (UniProt O43164)
inactive: erlotinib -0.006 | [1] -0.047 | [2] -0.049 | [3] 0.018 | [4] 0.003 | [5] 0.071 | [6] -0.061 | [7] -0.112 | [8] -0.024 | [9] -0.009

PCLAF (UniProt Q15004)
inactive: erlotinib 0.073 | [1] -0.017 | [2] -0.066 | [3] 0.016 | [4] -0.039 | [5] 0.033 | [6] -0.105 | [7] -0.13 | [8] -0.036 | [9] 0.032

PDSS2 (UniProt Q86YH6)
inactive: erlotinib 0.029 | [1] -0.011 | [2] -0.04 | [3] 0.012 | [4] 0.053 | [5] -0.025 | [6] 0.026 | [7] -0.006 | [8] 0.061 | [9] 0.073

PLK1 (UniProt P53350)
inactive: erlotinib -0.027 | [1] 0.035 | [2] 0.006 | [3] 0.079 | [4] -0.041 | [5] -0.017 | [6] -0.018 | [7] 0.058 | [8] -0.003 | [9] -0.039

PSMD2 (UniProt Q13200)
inactive: erlotinib -0.095 | [1] -0.095 | [2] -0.042 | [3] -0.001 | [4] -0.043 | [5] -0.024 | [6] 0.007 | [7] 0.016 | [8] 0.005 | [9] -0.021

PARN (UniProt O95453)
Sequence of UniProt O95453 (O95453 whole entry, looked up): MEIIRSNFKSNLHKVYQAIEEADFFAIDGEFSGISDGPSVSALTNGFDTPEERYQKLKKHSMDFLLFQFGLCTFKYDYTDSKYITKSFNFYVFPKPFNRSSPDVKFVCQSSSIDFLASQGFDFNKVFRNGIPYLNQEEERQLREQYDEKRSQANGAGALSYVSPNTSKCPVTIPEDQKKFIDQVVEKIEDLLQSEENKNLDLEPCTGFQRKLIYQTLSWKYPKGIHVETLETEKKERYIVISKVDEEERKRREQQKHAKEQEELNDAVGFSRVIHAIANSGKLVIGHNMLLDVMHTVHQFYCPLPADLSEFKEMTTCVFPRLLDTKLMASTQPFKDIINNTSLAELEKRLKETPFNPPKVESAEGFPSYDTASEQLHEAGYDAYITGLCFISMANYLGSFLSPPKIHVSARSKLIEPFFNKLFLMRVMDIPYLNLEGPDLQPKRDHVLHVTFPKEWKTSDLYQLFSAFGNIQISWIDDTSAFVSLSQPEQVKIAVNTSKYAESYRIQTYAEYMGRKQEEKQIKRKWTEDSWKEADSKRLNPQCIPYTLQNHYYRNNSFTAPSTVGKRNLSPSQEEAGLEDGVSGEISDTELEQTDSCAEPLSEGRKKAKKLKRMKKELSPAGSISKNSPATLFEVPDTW
inactive: erlotinib 0 | [1] 0.052 | [2] 0.08 | [3] -0.008 | [4] -0.028 | [5] 0.034 | [6] -0.019 | [7] -0.001 | [8] -0.02 | [9] 0.109

PMM1 (UniProt Q92871)
inactive: erlotinib -0.021 | [1] -0.041 | [2] 0.004 | [3] 0.065 | [4] 0.1 | [5] 0.002 | [6] -0.007 | [7] -0.049 | [8] 0.001 | [9] 0.036

QRSL1 (UniProt Q9H0R6)
Sequence of UniProt Q9H0R6 (Q9H0R6 whole entry, looked up): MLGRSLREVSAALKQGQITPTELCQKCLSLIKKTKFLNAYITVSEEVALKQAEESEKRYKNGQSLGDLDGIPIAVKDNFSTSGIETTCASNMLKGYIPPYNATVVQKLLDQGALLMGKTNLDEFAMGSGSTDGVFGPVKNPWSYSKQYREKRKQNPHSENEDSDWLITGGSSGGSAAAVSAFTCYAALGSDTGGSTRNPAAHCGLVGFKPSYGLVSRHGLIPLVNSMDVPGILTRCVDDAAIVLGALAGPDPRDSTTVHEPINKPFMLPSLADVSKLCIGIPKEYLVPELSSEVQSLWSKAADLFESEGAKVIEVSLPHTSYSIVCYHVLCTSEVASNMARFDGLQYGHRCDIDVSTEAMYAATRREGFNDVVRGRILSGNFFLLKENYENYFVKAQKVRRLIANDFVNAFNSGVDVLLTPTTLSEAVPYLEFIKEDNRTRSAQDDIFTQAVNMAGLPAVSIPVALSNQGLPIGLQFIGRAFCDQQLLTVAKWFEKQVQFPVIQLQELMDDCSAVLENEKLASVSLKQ
inactive: erlotinib 0.024 | [1] 0.052 | [2] 0.118 | [3] -0.002 | [4] 0.06 | [5] -0.023 | [6] 0.071 | [7] -0.032 | [8] 0.017 | [9] -0.116

PMPCA (UniProt Q10713)
inactive: erlotinib -0.014 | [1] 0.005 | [2] 0.064 | [3] 0.016 | [4] 0.03 | [5] -0.014 | [6] 0.07 | [7] 0.065 | [8] -0.026 | [9] 0.011

PIGG (UniProt Q5H8A4)
Sequence of UniProt Q5H8A4 (Q5H8A4 whole entry, looked up): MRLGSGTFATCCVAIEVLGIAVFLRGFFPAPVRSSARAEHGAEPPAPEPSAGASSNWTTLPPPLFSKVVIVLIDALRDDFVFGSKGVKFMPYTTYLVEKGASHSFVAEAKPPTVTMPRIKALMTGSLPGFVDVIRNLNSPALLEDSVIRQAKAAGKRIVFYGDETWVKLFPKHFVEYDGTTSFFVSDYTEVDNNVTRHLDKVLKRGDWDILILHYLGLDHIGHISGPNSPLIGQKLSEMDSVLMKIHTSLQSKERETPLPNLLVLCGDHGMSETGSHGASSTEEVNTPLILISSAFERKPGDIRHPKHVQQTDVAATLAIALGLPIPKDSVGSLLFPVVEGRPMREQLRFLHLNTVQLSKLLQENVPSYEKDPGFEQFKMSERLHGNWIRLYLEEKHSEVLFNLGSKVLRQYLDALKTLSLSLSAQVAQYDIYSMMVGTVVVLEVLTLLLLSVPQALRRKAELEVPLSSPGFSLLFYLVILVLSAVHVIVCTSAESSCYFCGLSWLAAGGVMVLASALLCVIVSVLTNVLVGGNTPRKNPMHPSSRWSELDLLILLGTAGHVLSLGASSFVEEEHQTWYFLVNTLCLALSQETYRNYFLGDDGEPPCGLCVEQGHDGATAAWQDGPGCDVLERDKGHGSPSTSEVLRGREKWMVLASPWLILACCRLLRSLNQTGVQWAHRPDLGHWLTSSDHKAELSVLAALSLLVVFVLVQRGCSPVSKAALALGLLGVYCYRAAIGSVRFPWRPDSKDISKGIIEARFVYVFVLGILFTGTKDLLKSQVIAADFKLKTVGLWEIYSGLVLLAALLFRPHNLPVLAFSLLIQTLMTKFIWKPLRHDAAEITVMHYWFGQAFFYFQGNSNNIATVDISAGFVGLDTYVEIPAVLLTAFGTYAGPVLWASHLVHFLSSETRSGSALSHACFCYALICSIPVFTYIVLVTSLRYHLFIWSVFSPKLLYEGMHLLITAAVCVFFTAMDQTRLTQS
inactive: erlotinib -0.002 | [1] 0.016 | [2] -0.009 | [3] 0.027 | [4] 0.023 | [5] 0.014 | [6] -0.013 | [7] -0.003 | [8] -0.016 | [9] 0.067

PDLIM7 (UniProt Q9NR12)
inactive: erlotinib 0.013 | [1] 0.039 | [2] 0.1 | [3] -0.037 | [4] -0.01 | [5] 0.002 | [6] 0.073 | [7] 0.016 | [8] -0.01 | [9] 0.133

PLCB3 (UniProt Q01970)
inactive: erlotinib -0.004 | [1] 0.028 | [2] 0.005 | [3] 0.023 | [4] 0.054 | [5] 0.016 | [6] -0.011 | [7] 0.034 | [8] -0.057 | [9] -0.07

PIP4K2A (UniProt P48426)
inactive: erlotinib 0.172 | [1] 0.028 | [2] 0.075 | [3] -0.058 | [4] -0.065 | [5] 0.287 | [6] 0.108 | [7] 0.076 | [8] 0.162 | [9] -0.013

PGGHG (UniProt Q32M88)
active: [4] -0.44
inactive: erlotinib 0.059 | [1] 0.114 | [2] 0.024 | [3] 0.002 | [5] 0.048 | [6] -0.049 | [7] -0.248 | [8] -0.225 | [9] 0.119

PPID (UniProt Q08752)
Sequence of UniProt Q08752 (Q08752 whole entry, looked up): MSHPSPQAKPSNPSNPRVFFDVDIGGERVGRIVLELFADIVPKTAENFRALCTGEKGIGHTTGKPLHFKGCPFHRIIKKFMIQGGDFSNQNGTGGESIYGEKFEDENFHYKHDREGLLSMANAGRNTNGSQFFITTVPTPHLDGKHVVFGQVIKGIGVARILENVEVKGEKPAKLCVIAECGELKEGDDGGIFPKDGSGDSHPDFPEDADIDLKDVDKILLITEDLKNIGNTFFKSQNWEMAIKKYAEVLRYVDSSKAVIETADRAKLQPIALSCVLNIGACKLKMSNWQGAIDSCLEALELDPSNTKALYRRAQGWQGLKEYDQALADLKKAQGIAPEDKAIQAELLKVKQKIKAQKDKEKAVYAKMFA
inactive: erlotinib 0.114 | [1] 0.111 | [2] -0.01 | [3] -0.021 | [4] 0.075 | [5] 0.007 | [6] 0.095 | [7] 0.021 | [8] -0.076 | [9] -0.118

PC (UniProt P11498)
inactive: erlotinib -0.037 | [1] 0.101 | [2] 0.117 | [3] 0.056 | [4] 0.047 | [5] -0.042 | [6] 0.042 | [7] 0.031 | [8] -0.022 | [9] 0.012

PRKACB isoform 2 (UniProt P22694)
inactive: erlotinib 0.013 | [1] 0.049 | [2] -0.065 | [3] 0.072 | [4] 0.007 | [5] 0.008 | [6] -0.034 | [7] -0.096 | [8] -0.095 | [9] 0.007

POLR2C (UniProt P19387)
inactive: erlotinib 0.05 | [1] 0.037 | [2] -0.006 | [3] -0.051 | [4] -0.038 | [5] -0.053 | [6] 0.172 | [7] 0.001 | [8] 0.117 | [9] 0
